Results taken from publication PMC7826789 (International Journal of Molecular Sciences, 2021).

Key:
Details in all cases: Compound Concentration (nM):1000
PLK3 = system: PLK3
PLK4 = system: PLK4
PRKCD = system: PRKCD
PRKCE = system: PRKCE
PRKCH = system: PRKCH
PRKCI = system: PRKCI
PRKCQ = system: PRKCQ
PRKD1 = system: PRKD1
PRKD2 = system: PRKD2
PRKD3 = system: PRKD3
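Also: KINOMEscan scanMAX binding as percent activity remaining versus control; lower means stronger binding.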

| SMILES | Percent Control (PLK3) [%] | Percent Control (PLK4) [%] | Percent Control (PRKCD) [%] | Percent Control (PRKCE) [%] | Percent Control (PRKCH) [%] | Percent Control (PRKCI) [%] | Percent Control (PRKCQ) [%] | Percent Control (PRKD1) [%] | Percent Control (PRKD2) [%] | Percent Control (PRKD3) [%] |
| --- | --- | --- | --- | --- | --- | --- | --- | --- | --- | --- |
| CC1=C(C(=O)Nc2ccc3[nH]ncc3c2)C(c2ccc(Cl)c(Cl)c2)CC(=O)N1 (stereo not drawn) [GSK299115A] | 84 | 87 | 100 | 94 | 100 | 91 | 95 | 100 | 85 | 47 |
| COc1cc2ncn(-c3cc(O[C@H](C)c4ccccc4Cl)c(C(N)=O)s3)c2cc1OC [GSK237701A] | 2 | 30 | 100 | 91 | 100 | 78 | 100 | 100 | 100 | 49 |
| CN1CCN(C(=O)c2ccc(NC(=O)Nc3ccc(N(C)c4ccnc(Nc5ccc(CS(C)(=O)=O)cc5)n4)cc3)cc2)CC1.Cl [GW830263A] | 100 | 2.7 | 100 | 99 | 100 | 74 | 51 | 100 | 100 | 100 |
| COC(=O)Nc1nc2ccc(Oc3ccc(NC(=O)Nc4cc(C(F)(F)F)ccc4F)cc3)cc2s1.Cl [GW693917A] | 100 | 66 | 100 | 100 | 100 | 91 | 62 | 100 | 100 | 86 |
| COc1ccccc1-c1cc(/C=C2\C(=O)Nc3ncc(Br)cc32)cc(Br)c1O [GW442130X] | 89 | 80 | 100 | 100 | 86 | 100 | 100 | 83 | 100 | 100 |
| CCS(=O)(=O)c1ccc(OC)c(Nc2ncc(-c3cccc(F)c3)o2)c1 [GW621970X] | 100 | 40 | 100 | 100 | 100 | 100 | 100 | 100 | 100 | 85 |
| NS(=O)(=O)c1ccc(N/N=C2\C(=O)Nc3ccc(C(=O)NCCc4c[nH]cn4)cc32)cc1 [GW300660X] | 76 | 81 | 100 | 98 | 100 | 90 | 100 | 100 | 100 | 85 |
| COc1ccc2c(-c3ccnc(Nc4cccc(OC(F)(F)F)c4)n3)cnn2n1 [GW810372X] | 83 | 100 | 99 | 100 | 94 | 100 | 100 | 100 | 100 | 100 |
| CC1=C(C(=O)Nc2ccc3[nH]ncc3c2)C(c2ccc3ccccc3c2)CC(=O)N1 (stereo not drawn) [GSK270822A] | 82 | 88 | 100 | 100 | 100 | 80 | 82 | 100 | 100 | 22 |
| Cl.O=C(O[C@H]1CN[C@H](C#Cc2cc3ncnc(Nc4ccc5c(cnn5Cc5ccccc5)c4)c3s2)C1)N1CCOCC1 [GSK200398A] | 91 | 69 | 100 | 88 | 100 | 100 | 64 | 100 | 93 | 100 |
| COc1cc(/C=N/Nc2ncnc3[nH]ncc23)ccc1O [GW578748X] | 52 | 36 | 78 | 100 | 100 | 63 | 96 | 100 | 100 | 85 |
| COc1ccc2cc(-c3c(-c4ccncc4)nc(-c4ccc(S(C)(=O)=O)cc4C)n3C)ccc2c1 [SB-633825] | 67 | 85 | 91 | 90 | 100 | 68 | 59 | 84 | 100 | 29 |
| COc1cc(N2CCN(C(C)C)CC2)ccc1Nc1nc(Nc2ccc(F)cc2C(=O)NC[C@@H](O)CO)c2cc[nH]c2n1 [GSK1392956A] | 96 | 41 | 100 | 100 | 100 | 97 | 95 | 79 | 57 | 49 |
| Cl.O=C(Nc1ccc(Oc2ccc3[nH]c(NC(=O)c4ccccc4)nc3c2)cc1)Nc1cc(C(F)(F)F)ccc1F [GW709042A] | 92 | 77 | 87 | 100 | 100 | 90 | 100 | 100 | 100 | 83 |
| COc1ccc2[nH]c3c4[nH]c5ccc(OC)cc5c4c4c(c3c2c1)C(=O)NC4=O [GW296115X] | 88 | 1.4 | 93 | 75 | 35 | 63 | 44 | 68 | 62 | 75 |
